# Results filed as inconclusive are left out. A structure can be active in one record and inactive in another. Activity calls are given as the source filed them. Rule for the calls, unless noted: active = hit-call score of the fitted dose curve at least 0.9, where 1 is the maximum; inconclusive = response in the unintended direction; inactive = score below 0.9.
# What was measured:
# [1] = test system: Sodium/Iodide Symporter (NIS), SLC5A5 (gene 6528); test: CPHEA_Stoker_NIS_Inhibition_RAIU: CPHEA's Radioactive Iodide Uptake (RAIU) Assay for Sodium/Iodide Symporter (NIS) Inhibition, Stoker and Laws Labs (AID 2283841)
# Method in brief: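 Iodide uptake through human NIS is measured in an engineered HEK293T line. Cells take up 125I (329pM final) for 2 hours at room temperature alongside chemicals at 0.001–100uM. Retained radioactivity is counted, and the signal is expressed against DMSO controls.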
# [2] = CEETOX_H295R_11DCORT_noMTC: CeeTox H295R High-throughput Steroidogenesis Assay for 11-Deoxycortisol (11DCORT), maximum tolerated concentration (MTC) filtered results only (AID 2283911; active = hit-call score of the fitted dose curve at least 0.9, where 1 is the maximum; inactive = score below 0.9); details: actives raise or lower the signal
# Method in brief: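 Forskolin-primed (10 uM, 48 h) H295R adrenal cells are dosed for 48 h at 0.1% DMSO; medium 11-deoxycortisol is quantified by LC-MS/MS against a 7-point standard curve, with activity fitted in both directions versus DMSO.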
# [3] = CEETOX_H295R_OHPREG_noMTC: CeeTox H295R High-throughput Steroidogenesis Assay for OH-Pregnenolone (OHPREG), maximum tolerated concentration (MTC) filtered results only (AID 2283912; active = hit-call score of the fitted dose curve at least 0.9, where 1 is the maximum; inactive = score below 0.9); details: actives raise or lower the signal
# Procedure: (§1) CEETOX_H295R is a cell-based, multiplexed-readout assay that uses H295R, a human adrenal gland cell line, with measurements taken at 48 hours after chemical dosing in a 96-well plate.CEETOX_H295R_OHPREG_noMTC is one of 12 assay component(s) measured or calculated from the CEETOX_H295R assay (11 hormones and 1 viability assay). It is designed to make measurements of hormone induction, a form of inducible reporter, as detected with absorbance signals by HPLC-MS-MS technology. The concentrations for these components have not been pre-filtered for the maximum tolerated concentration (MTC) based on the MTT assay (_noMTC).Data from the assay component CEETOX_H295R_OHPREG_noMTC was analyzed into 1 assay endpoint. This assay endpoint, CEETOX_H295R_OHPREG_noMTC, was analyzed with bidirectional fitting relative to DMSO as the negative control and baseline of activity. Using a type of inducible reporter, gain or loss-of-signal activity using HPLC-MS-MS was used to understand synthesis of 17alpha-hydroxypregnenolone in H295R cell line at 48hr of chemical exposure, without filtering concentrations for maximum tolerated concentration (MTC). To generalize the intended target to other relatable targets, this assay endpoint is annotated to the steroid hormone intended target family, where the subfamily is progestagens.
# (§2) Cell culture and media preparation procedures were conducted in accordance with OECD Test No. 456 guidelines, with minor modifications. H295R cells (ATCC CRL-2128) were expanded for 5 passages and frozen in batches in liquid nitrogen. Prior to the steroidogenesis assay, H295R cells were thawed and passed at least 4 times. The maximum passage was 10. Cells were maintained in a 1:1 mixture of DMEM/F12 supplemented with 5ml/L ITS+ Premix (BD Bioscience) and 12.5 ml/L Nu-Serum (BD Bioscience). After seeding cells into 96-well plates at 50-60% confluency, cells were allowed to adhere overnight. Prior to chemical testing, culture medium was replaced with 175 uL medium containing 10 uM forskolin to stimulate steroidogenesis for 48 hours. Following prestimulation, forskolin medium was replaced with medium containing test chemical solubilized in DMSO (ensuring a final concentration of 0.1% DMSO). […] For steroid quantification, media samples were shipped to OpAns, LLC (Durham, NC) on dry ice, and samples were thawed to room temperature prior to liquid-liquid extraction. […] Steroid hormones were separated by HPLC, eluted using a reverse phase C18 gradient with electrospray positive ionization, followed by quantification by tandem mass spectrometry (MS/MS). Data were acquired on a MassHunter Workstation Acquisition version B03.01 (Agilent Technologies, Inc.) and processed using MassHunter Quantitative Analysis for QQQ. Accuracy was determined for each hormone analyte from 3 standards to determine upper and lower limits of quantification (ULOQ and LLOQ, respectively) using a 7-point standard curve. Precision and accuracy of the extraction and quantification methods were calculated as the percent relative standard deviation (%RSD) of the spiked standards and percent spiked standard recovered, respectively. The goal was to achieve 100% accuracy (i.e., recover all spiked-in standard at quantification with minimal loss during run time) and good precision (i.e., have %RSD <15% to ensure reproducibility). Test medium was removed following chemical exposure, and cell viability was evaluated in the same wells by MTT. […]
# [4] = CEETOX_H295R_OHPROG_noMTC: CeeTox H295R High-throughput Steroidogenesis Assay for OH-Progesterone (OHPROG), maximum tolerated concentration (MTC) filtered results only (AID 2283914; active = hit-call score of the fitted dose curve at least 0.9, where 1 is the maximum; inactive = score below 0.9); details: actives raise or lower the signal
# Procedure: as §1, with “plate.CEETOX_H295R_OHPROG_noMTC” for “plate.CEETOX_H295R_OHPREG_noMTC”, “CEETOX_H295R_OHPROG_noMTC” for “CEETOX_H295R_OHPREG_noMTC”, “CEETOX_H295R_OHPROG_noMTC,” for “CEETOX_H295R_OHPREG_noMTC,”, “17alpha-hydroxyprogesterone” for “17alpha-hydroxypregnenolone”
# as §2
# [5] = CEETOX_H295R_CORTISOL_noMTC: CeeTox H295R High-throughput Steroidogenesis Assay for Cortisol, maximum tolerated concentration (MTC) filtered results only (AID 2283916; active = hit-call score of the fitted dose curve at least 0.9, where 1 is the maximum; inactive = score below 0.9); details: actives raise or lower the signal
# Method in brief: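 H295R human adrenal cells prestimulated 48 h with 10 uM forskolin, then exposed 48 h to chemical in 0.1% DMSO; cortisol in medium quantified by HPLC-MS/MS; bidirectional fit vs DMSO baseline, concentrations not MTT-filtered for MTC.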
# [6] = CEETOX_H295R_CORTIC_noMTC: CeeTox H295R High-throughput Steroidogenesis Assay for Corticosterone (CORTIC), maximum tolerated concentration (MTC) filtered results only (AID 2283917; active = hit-call score of the fitted dose curve at least 0.9, where 1 is the maximum; inactive = score below 0.9); details: actives raise or lower the signal
# Method in brief: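 Corticosterone secreted into the medium was measured by reverse-phase C18 HPLC with tandem MS after MTBE extraction. Cells (H295R) had 48 h forskolin (10 uM) stimulation before 48 h chemical exposure; gain or loss of signal was fitted relative to DMSO.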
# [7] = molecular target: frog Thyroid hormone Receptor alpha (TRa), thra-a (gene 397942) (UniProt P15204); test: ATG_frTRa_XSP2: Attagene TRANS-FACTORIAL Multi-Species (XSP2) HepG2 Assay for frog Thyroid hormone Receptor alpha (TRa) (AID 2283839);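 for AC50: AC50 reflects induction of frog TRa-driven reporter mRNA above DMSO baseline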
# Method in brief: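 Chimeric frog TRα-GAL4 activity in human liver cells measures reporter transcript induction 24 h post-dose. Detection uses RT-PCR, HpaI-digested labelled products and fluorescence capillary electrophoresis; DMSO serves as negative control.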
# [8] = molecular target: human Thyroid hormone Receptor beta (TRb), THRB (gene 7068) (UniProt P10828); test: ATG_hTRb_XSP2: Attagene TRANS-FACTORIAL Multi-Species (XSP2) HepG2 Assay for human Thyroid hormone Receptor beta (TRb) (AID 2283840);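 note: actives raise reporter mRNA so potency reflects agonist-like gain of signal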
# Method in brief: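 Gain-of-signal reporter transcription, referenced to DMSO, was measured in transiently transfected HepG2 after 24 h exposure; labeled RT-PCR products were resolved by capillary electrophoresis. Assay medium included 3 nM 6-alpha-fluorotestosterone and 1.5 nM norgestrel.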
# [9] = CEETOX_H295R_DOC_noMTC: CeeTox H295R High-throughput Steroidogenesis Assay for DOC, maximum tolerated concentration (MTC) filtered results only (AID 2283918; active = hit-call score of the fitted dose curve at least 0.9, where 1 is the maximum; inactive = score below 0.9); details: actives raise or lower the signal
# Method in brief: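 H295R cells prestimulated 48 h with 10 uM forskolin, then exposed 48 h to chemical in 0.1% DMSO. 11-Deoxycorticosterone in medium measured by MTBE extraction and HPLC-MS/MS; bidirectional fit vs DMSO, no MTC filter.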
# [10] = CEETOX_H295R_ESTRADIOL_noMTC: CeeTox H295R High-throughput Steroidogenesis Assay for Estradiol, maximum tolerated concentration (MTC) filtered results only (AID 2283919; active = hit-call score of the fitted dose curve at least 0.9, where 1 is the maximum; inactive = score below 0.9); details: actives raise or lower the signal
# Method in brief: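 Readout: dansyl-derivatized estradiol quantified by LC-MS/MS in medium from H295R cells dosed 48 h (0.1% DMSO) following 48 h forskolin (10 uM) prestimulation. Gain or loss of signal fitted against DMSO; no MTC filtering applied.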
# Chain of human Thyroid hormone Receptor beta (TRb), THRB (gene 7068) (P10828 whole entry, looked up): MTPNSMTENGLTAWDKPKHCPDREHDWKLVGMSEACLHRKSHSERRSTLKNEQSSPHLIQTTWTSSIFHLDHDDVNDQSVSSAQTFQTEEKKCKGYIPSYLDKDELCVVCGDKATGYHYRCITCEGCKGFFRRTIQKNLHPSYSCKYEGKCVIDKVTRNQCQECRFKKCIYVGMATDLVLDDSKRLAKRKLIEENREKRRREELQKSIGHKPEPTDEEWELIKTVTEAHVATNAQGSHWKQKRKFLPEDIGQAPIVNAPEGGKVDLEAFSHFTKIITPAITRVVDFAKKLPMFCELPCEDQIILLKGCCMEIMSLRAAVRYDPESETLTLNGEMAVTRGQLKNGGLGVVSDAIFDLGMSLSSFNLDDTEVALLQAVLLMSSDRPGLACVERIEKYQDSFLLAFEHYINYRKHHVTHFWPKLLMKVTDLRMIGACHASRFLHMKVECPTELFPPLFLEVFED
# Chain of frog Thyroid hormone Receptor alpha (TRa), thra-a (gene 397942) (P15204 whole entry, looked up, the tested form may be a part): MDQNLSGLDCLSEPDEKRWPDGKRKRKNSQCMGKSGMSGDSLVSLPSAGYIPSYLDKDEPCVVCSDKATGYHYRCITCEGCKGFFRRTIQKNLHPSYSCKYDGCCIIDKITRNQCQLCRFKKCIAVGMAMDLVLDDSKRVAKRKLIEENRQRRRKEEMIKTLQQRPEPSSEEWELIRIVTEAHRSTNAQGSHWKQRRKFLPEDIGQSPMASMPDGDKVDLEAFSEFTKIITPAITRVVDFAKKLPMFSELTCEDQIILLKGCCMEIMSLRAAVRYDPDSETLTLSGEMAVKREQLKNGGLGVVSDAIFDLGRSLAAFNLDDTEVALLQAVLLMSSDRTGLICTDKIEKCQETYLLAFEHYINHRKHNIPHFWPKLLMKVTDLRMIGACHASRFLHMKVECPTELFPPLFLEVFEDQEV
smiles,measurement,setting,value
Brc1ccc(Oc2ccccc2)cc1,outcome,[1],inactive
same,outcome,[2],inactive
same,outcome,[3],inactive
same,outcome,[4],inactive
same,outcome,[5],inactive
same,outcome,[6],inactive
CCC(C)c1ccc(O)cc1 (configuration not stated),outcome,[7],inactive
same,outcome,[8],inactive
same,outcome,[1],inactive
Nc1ccc(Cl)cc1N,AC50,[1],50 µM (active)
c1ccc2c(c1)-c1cccc3cccc-2c13,outcome,[7],inactive
same,outcome,[8],inactive
C[C@]12C=CC3=C4CCC(=O)C=C4CC[C@H]3[C@@H]1CC[C@@H]2O,AC50,[8],0.0256 µM (active)
Clc1ccc(C(c2ccc(Cl)cc2)C(Cl)Cl)cc1,outcome,[8],inactive
same,outcome,[1],inactive
CC(C)(OOC(C)(C)c1ccccc1)c1ccccc1,outcome,[1],inactive
CC(C)(O)c1cnn2c(-c3ccc(F)c(-c4c(F)cccc4C#N)c3)cnc2n1,outcome,[1],inactive
CN(C)c1ccc(C(=O)c2ccc(N(C)C)cc2)cc1,outcome,[1],inactive
O=[N+]([O-])c1ccc(Oc2ccc(Cl)cc2Cl)cc1,outcome,[7],inactive
same,outcome,[8],inactive
same,outcome,[1],inactive
CCNS(=O)(=O)C(F)(F)C(F)(F)C(F)(F)C(F)(F)C(F)(F)C(F)(F)C(F)(F)C(F)(F)F,outcome,[1],inactive
Cc1cccc(N)c1N,outcome,[1],inactive
CCOC(=O)[C@]1(c2ccccc2)Oc2ccccc2[C@@H]1N,outcome,[1],inactive
ClC1=C(Cl)[C@]2(Cl)[C@H]3[C@H]([C@@H]4C=C[C@H]3C4)[C@@]1(Cl)C2(Cl)Cl,outcome,[1],inactive
Oc1ccc2ccc3cccc4ccc1c2c34,AC50,[7],22.7 µM (active)
same,outcome,[7],inactive
same,outcome,[1],inactive
CC(C)COC(=O)c1ccccc1C(=O)OCC(C)C,outcome,[2],inactive
same,outcome,[3],inactive
same,outcome,[4],inactive
same,outcome,[5],inactive
same,outcome,[6],inactive
same,outcome,[9],inactive
same,outcome,[10],inactive
CCCCC(CC)COC(=O)c1ccc(C(=O)OCC(CC)CCCC)c(C(=O)OCC(CC)CCCC)c1 (configuration not stated),outcome,[7],inactive
same,outcome,[8],inactive
CCC[CH2][Sn]([Cl])([CH2]CCC)[CH2]CCC,outcome,[7],inactive
same,AC50,[8],0.649 µM (active)
same,AC50,[1],8.22 µM (active)
Clc1ccc(C(c2ccc(Cl)cc2)C(Cl)(Cl)Cl)cc1,outcome,[7],inactive
same,outcome,[8],inactive
C=CCc1ccc2c(c1)OCO2,outcome,[2],inactive
same,outcome,[3],inactive
same,outcome,[4],inactive
same,outcome,[5],inactive
same,outcome,[6],inactive
same,outcome,[9],inactive
ClC1=C(Cl)C2(Cl)C3C(Cl)C=CC3C1(Cl)C2(Cl)Cl (configuration not stated),outcome,[1],inactive
Cc1cc(N=Nc2ccccc2C)ccc1N,outcome,[1],inactive
CCCCOC(=O)c1ccccc1C(=O)OCc1ccccc1,outcome,[7],inactive
same,outcome,[8],inactive
same,outcome,[1],inactive
same,outcome,[2],inactive
same,outcome,[3],inactive
same,outcome,[4],inactive
same,outcome,[5],inactive
same,outcome,[6],inactive
same,outcome,[9],inactive
CC(C)(C)C(O)(CCc1ccc(Cl)cc1)Cn1cncn1 (configuration not stated),outcome,[8],inactive
CCCCCCCCn1sccc1=O,outcome,[1],inactive
CCCCCOC(=O)c1ccccc1C(=O)OCCCCC,outcome,[7],inactive
same,outcome,[8],inactive
same,outcome,[2],inactive
same,outcome,[3],inactive
same,outcome,[4],inactive
same,outcome,[5],inactive
same,outcome,[6],inactive
same,outcome,[9],inactive
same,outcome,[10],inactive
[Cl-].[Cl-].[Hg+2],AC50,[1],7.02 µM (active)
c1ccc2c(c1)oc1ccccc12,outcome,[1],inactive

# — PubChem BioAssay (EPA / NIEHS)
